Assay results taken from PubChem BioAssay (EPA / NIEHS).
Calls of active or inactive are those of the source. How the source made its calls: active means hit-call score of the fitted dose curve at least 0.9, where 1 is the maximum; inactive means score below 0.9.

Target: Signal transducer and activator of transcription 3 (Homo sapiens) (UniProt P40763)
Test: ATG_STAT3_CIS: Attagene CIS-FACTORIAL HepG2 Assay for human Signal Transducer and Activator of Transcription 3 (STAT3) (AID 2282963)
Details: HepG2, Attagene cis-factorial STAT3 reporter transcription; actives raise or lower the signal
Experimental: ATG_CIS is a cell-based, multiplexed-readout assay that uses HepG2, a human liver cell line, with measurements taken at 24 hours after chemical dosing in a 24-well plate.ATG_STAT3_CIS is one of 52 assay component(s) measured or calculated from the ATG_CIS assay. It is designed to make measurements of mRNA induction, a form of inducible reporter, as detected with fluorescence intensity signals by Reverse transcription polymerase chain reaction (RT-PCR) and Capillary electrophoresis technology.Data from the assay component ATG_STAT3_CIS was analyzed into 1 assay endpoint. This assay endpoint, ATG_STAT3_CIS, was analyzed with bidirectional fitting relative to DMSO as the negative control and baseline of activity. Using a type of inducible reporter, measures of mRNA for gain or loss-of-signal activity can be used to understand the reporter gene at the transcription factor-level as they relate to the gene STAT3. Furthermore, this assay endpoint can be referred to as a primary readout, because this assay has produced multiple assay endpoints where this one serves a reporter gene function. To generalize the intended target to other relatable targets, this assay endpoint is annotated to the dna binding intended target family, where the subfamily is stat protein.
Human liver HepG2 cells are transiently transfected with multiple reporter transcription units (MRTUs) in 6-well plates using FuGene 6 reagent (Roche; 3 ml FuGene/1 mg DNA). The MRTU constructs are regulated by a cis-regulating element (promoter). […] A major difference between the CIS and TRANS system is that in CIS activities of endogenous TFs are measured, whereas the TRANS assay evaluates changes in activities of exogenous, chimeric NR-Gal4 proteins. […] At the end of 24 hour incubation, total RNA was isolated using TriZol reagent (Invitrogen). The isolated RNA is then reverse-transcribed using oligo(dT) primer and Mo-MLV reverse transcriptase (Invitrogen) with DNAse I (Ambion) treatment for 30 min. The one-tenth of the produced cDNA was amplified by PCR using Taq DNA polymerase (Invitrogen) and two reporter sequence-specific primers. The PCR products were fluorescently labeled by primer extension with 6-arboxyfluorescein (6-FAM) 5'-labeled reporter sequence-specific primer (2 min at 95 C, 20 s at 68 C and 10 min at 72 C) and these products were digested with 5U of HpaI (New England Biolabs) for 2h at 37 C. The fragments were purified using Qiaquick PCR columns (Qiagen), analyzed on an ABI 3130xL genetic analyzer (Applied Biosystems) with peak positions identified by using a set of X-rhodamine (ROX)-labeled MapMarker1000 molecular weight standards (BioVentures). The raw capillary electrophoresis data was processed using Attagraph software (Attagene).

Sequence of Signal transducer and activator of transcription 3 (Homo sapiens) (P40763 whole entry, looked up): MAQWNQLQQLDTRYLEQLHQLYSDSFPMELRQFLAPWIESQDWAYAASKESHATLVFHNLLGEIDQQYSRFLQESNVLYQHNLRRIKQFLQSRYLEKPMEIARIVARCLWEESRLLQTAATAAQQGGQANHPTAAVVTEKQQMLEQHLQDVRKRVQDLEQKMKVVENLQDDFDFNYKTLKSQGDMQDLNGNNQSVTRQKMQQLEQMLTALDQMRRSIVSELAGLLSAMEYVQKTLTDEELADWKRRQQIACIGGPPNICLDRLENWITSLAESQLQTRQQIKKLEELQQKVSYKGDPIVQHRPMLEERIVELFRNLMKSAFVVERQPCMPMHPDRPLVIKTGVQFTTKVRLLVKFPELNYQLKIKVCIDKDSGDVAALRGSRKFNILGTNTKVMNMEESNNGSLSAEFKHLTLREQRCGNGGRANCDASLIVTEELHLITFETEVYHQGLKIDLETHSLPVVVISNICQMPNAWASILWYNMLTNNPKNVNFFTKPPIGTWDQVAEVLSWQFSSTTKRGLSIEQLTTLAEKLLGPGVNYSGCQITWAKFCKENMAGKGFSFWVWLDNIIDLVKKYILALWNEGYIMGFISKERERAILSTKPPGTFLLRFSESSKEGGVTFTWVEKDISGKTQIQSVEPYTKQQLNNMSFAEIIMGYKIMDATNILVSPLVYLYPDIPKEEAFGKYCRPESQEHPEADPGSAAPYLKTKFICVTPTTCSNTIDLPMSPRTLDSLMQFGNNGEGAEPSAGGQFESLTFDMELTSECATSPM

outcome, inactive:
O=C(O)C(c1ccc(Cl)cc1)c1ccc(Cl)cc1, COC(=O)/C=C\C(=O)O, CCCCC(CC)CCC(CC(C)C)OS(=O)(=O)O (stereo not given), CCC(CC)C(=O)O, CC(C)C(=O)C(C)C, O=S(=O)(O)c1cc(S(=O)(=O)O)c2ccc3c(S(=O)(=O)O)cc(S(=O)(=O)O)c4ccc1c2c43, Clc1nc2ccccc2s1, CCCCCCCCC(=O)OCC, O=C(Nc1ccccc1SSc1ccccc1NC(=O)c1ccccc1)c1ccccc1, O=CC1CC1, C[Si](C)(CCCN)O[Si](C)(C)CCCN, O=C1C=CC(=O)O1, CCC(=O)Oc1ccc(/C(CC)=C(\CC)c2ccc(OC(=O)CC)cc2)cc1, Nc1nc2ccccc2[nH]1, c1cc(C(c2ccc(OCC3CO3)cc2)C(c2ccc(OCC3CO3)cc2)c2ccc(OCC3CO3)cc2)ccc1OCC1CO1 (stereo not given), NC(=O)NNC(N)=O, O=C1Nc2ccccc2C1(c1ccc(O)cc1)c1ccc(O)cc1, COc1ccc(-c2coc3cc(O)ccc3c2=O)cc1, CC(C)(C)C1CCCCC1=O (stereo not given), CCOC(=O)Cc1cccc2ccccc12, C1=Cc2ccccc2C1, C=COCCCC, CCCCCCCC(C)=O, Cn1c(=O)[nH]c2ncn(C)c2c1=O, COC(=O)C1=C(C)NC(C)=C(C(=O)OCC(C)C)C1c1ccccc1[N+](=O)[O-] (stereo not given), CCN(CCC#N)c1ccc(N=Nc2c(Cl)cc([N+](=O)[O-])cc2Cl)cc1, CC(=O)c1ccc[nH]1, c1ccc2c(c1)ccc1cc3c(ccc4ccccc43)cc12, OC1CCCC1, c1ccc2c(c1)ccc1ncccc12, CC/C=C\CCOC(=O)CCCCC, CC(C)(C)c1ccc(OC(=O)c2ccccc2O)cc1, CC(=O)Nc1nnc(S(N)(=O)=O)s1, Cc1cc(C)c(C(=O)O)c(C)c1, CC1OC1C1CCC2(C)OC2C1 (stereo not given), CCCCCCCC/C=C\CCCCCCCC(=O)O, CCO[Si](C)(OCC)OCC, NNC(=O)c1cccc(C(=O)NN)c1, C=CC(C)(C)C, CC(=O)Oc1ccc(C(C)=O)cc1
